# Measurements as given in PubChem BioAssay (NCATS).
# Several values for one entry are separate records, joined by “and”; a condition that tells them apart may be missing. Identical values can stand only once. Records with an inconclusive call do not appear. A call without a number means that no potency is given here. Values without a mark were called inactive. Activity calls are given as the source filed them. Calls come from the whole dose curve; as a rule, active = well fitted curve in the direction sought with a large enough effect; inconclusive = small, poorly fitted or top-dose-only effect, or another doubt; inactive = no such curve, though single readings can be large; an effect the other way counts as inactive or inconclusive.
# Tests used:
# [1] = target: Cellular tumor antigen p53 (Homo sapiens) (UniProt P04637); assay: Primary qHTS for small molecule compounds that upregulate eGFP-tagged delta133p53alpha (in N-terminal) cells. (AID 2060322); conditions: NCI-H358 eGFP-delta133p53alpha fluorescence, 24 h; activation: active compounds read high; note: nearly all actives have a fitted effect of over 75% in size
# Chain of Cellular tumor antigen p53 (Homo sapiens) (P04637 whole entry, looked up): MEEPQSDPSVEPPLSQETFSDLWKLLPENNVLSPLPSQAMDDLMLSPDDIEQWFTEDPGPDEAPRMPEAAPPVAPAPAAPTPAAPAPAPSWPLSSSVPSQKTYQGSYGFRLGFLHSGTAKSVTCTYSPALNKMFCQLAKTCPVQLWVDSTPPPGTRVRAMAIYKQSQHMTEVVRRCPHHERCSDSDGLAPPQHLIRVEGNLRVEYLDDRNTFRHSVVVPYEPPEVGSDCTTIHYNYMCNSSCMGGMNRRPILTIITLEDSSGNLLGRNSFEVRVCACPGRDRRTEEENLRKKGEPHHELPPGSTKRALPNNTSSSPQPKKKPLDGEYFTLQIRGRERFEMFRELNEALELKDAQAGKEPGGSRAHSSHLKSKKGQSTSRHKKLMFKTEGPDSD
# Method in brief: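 NCI-H358 cells pre-induced 24 h with 10 ng/ml doxycycline to express N-terminal eGFP-delta133p53alpha, then dosed 24 h at 37C without doxycycline; fixed, Hoechst-stained, GFP intensity by laser scanning cytometry, normalized to DMSO (0%) and 57.5 uM 5-azacytidine (100%).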
# [2] = target: Aldehyde dehydrogenase, mitochondrial (Homo sapiens) (UniProt P05091); assay: qHTS for Inhibitors of the Aldehyde Dehydrogenase Family (ALDH2) Primary screen (AID 2061308); conditions: ALDH2 enzyme inhibition qHTS, 1536-well; series mostly up to 56 µM; note: nearly all actives have a fitted effect of over 55% in size
# [3] = target: Retinaldehyde dehydrogenase 3 (Homo sapiens) (UniProt P47895); assay: qHTS for Inhibitors of the Aldehyde Dehydrogenase Family (ALDH1A3) Validation screen (AID 2061312); conditions: ALDH1A3 enzyme inhibition qHTS validation, fluorescence; series mostly up to 84.7 µM; note: nearly all actives have a fitted effect of over 45% in size
# [4] = target: Retinaldehyde dehydrogenase 3 (Homo sapiens) (UniProt P47895); assay: qHTS for Inhibitors of the Aldehyde Dehydrogenase Family (ALDH1A3) Primary screen (AID 2061315); conditions: ALDH inhibition qHTS; series mostly up to 56 µM
# [5] = BET inhibitor-based combinations targeting novel dependencies in MECOM-rearranged (r) AML: HNT-34 cell line (AID 2202234); conditions: HNT-34 AML viability, CellTiter-Glo luminescence, 48 h; series mostly up to 46 µM; note: nearly all actives have a fitted effect of over 35% in size
# Method in brief: (§1)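 Luminescent ATP readout (CellTiter-Glo, 15 min at room temperature) after 48 hr drug exposure gave viability. Dose-response curves, normalized to DMSO and empty-well controls, were summarized as area under the curve and its mean-centred Z-score.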
# [6] = BET inhibitor-based combinations targeting novel dependencies in MECOM-rearranged (r) AML: AML-191 cell line (AID 2202236; note: nearly all actives have a fitted effect of over 35% in size); conditions: AML-191 viability, CellTiter-Glo luminescence, 48 h; series mostly up to 46 µM
# Method in brief: (§2)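 Luminescent ATP readout (CellTiter-Glo) after 48 hr drug exposure gives viability. Curves span 11 concentrations and are normalized to DMSO and empty wells. Activity is reported as area under the curve and its Z-transform within each cell line.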
# [7] = BET inhibitor-based combinations targeting novel dependencies in MECOM-rearranged (r) AML: AML-194 cell line (AID 2202237; note: nearly all actives have a fitted effect of over 40% in size); conditions: AML-194 (MECOM-r AML) viability, CellTiter-Glo, 48 h; series mostly up to 46 µM
# Method in brief: as §2
# [8] = BET inhibitor-based combinations targeting novel dependencies in MECOM-rearranged (r) AML: MV-4-11 cell line (AID 2202233); conditions: MV-4-11 AML viability, CellTiter-Glo luminescence, 48 h; series mostly up to 46 µM; note: potency is the fitted concentration of half-maximal effect; nearly all actives have a fitted effect of over 45% in size
# Method in brief: as §1
# [9] = BET inhibitor-based combinations targeting novel dependencies in MECOM-rearranged (r) AML: UCSD-AML1 cell line (AID 2202235); conditions: UCSD-AML1 AML cells viability, CellTiter-Glo, 48 h; series mostly up to 46 µM; note: nearly all actives have a fitted effect of over 40% in size
# Method in brief: as §1
structure (smiles),measurement,setting,value
Cc1cc(Nc2ncnc3ccc(-c4ccc(CNCCS(C)(=O)=O)o4)cc23)ccc1Oc1ccn2ncnc2c1,activation,[1],23.7% and 4.3%
same,Potency,[2],inactive
same,Potency,[3],inactive
same,Potency,[4],inactive
same,Potency,[5],inactive
same,Potency,[6],inactive
same,Potency,[7],inactive
O=C(Nc1cccc(Br)c1)c1cccc(S(=O)(=O)N2CCCCCC2)c1,activation,[1],41.1% and -27.9%
same,Potency,[2],inactive
same,Potency,[3],inactive
same,Potency,[4],inactive
same,Potency,[8],16.6 µM (active)
same,Potency,[9],inactive
CC1CC(=O)C2=C(O1)OC1(C)CCC3C(C)(C)C4OC4C(=O)C3(C)C1C2 (stereo not drawn),activation,[1],16.1%
same,Potency,[2],inactive
same,Potency,[4],inactive
CN1C(=O)c2ccccc2-n2c(nc3ccccc3c2=O)/C1=C/c1ccccc1,activation,[1],2.29%
same,Potency,[2],inactive
same,Potency,[4],inactive
COc1cccc(C)c1C(=O)O[C@@H]1C[C@H](O[C@H]2[C@H](O)C[C@H](O[C@@H]3CCC[C@H]4[C@H]3C=C[C@@H]3CCCC/C=C/[C@H]5C=C(C(=O)O)[C@@H](C)C[C@@]56OC(=O)C(=C6O)OC(=O)[C@@]34C)O[C@@H]2C)O[C@H](C)[C@H]1O,activation,[1],-5.34%
same,Potency,[2],inactive
same,Potency,[4],inactive
COC(=O)C1=CO[C@@H](O[C@@H]2O[C@H](CO)[C@@H](O)[C@H](O)[C@H]2O)[C@@H]2C(CO)=CC[C@]12O,activation,[1],1.79%
same,Potency,[2],inactive
same,Potency,[4],inactive
CC(C)C[C@@H]1NC(=O)[C@@H]2C[C@@]34C[C@@H]5[C@@]6(C)CCCC(C)(C)C6CC[C@@]5(C)N(c5ccccc53)[C@H]4N2C1=O (stereo partly drawn),activation,[1],3.82%
same,Potency,[2],inactive
same,Potency,[4],inactive
